Experimental data: PubChem BioAssay AID995 (National Center for Advancing Translational Sciences (NCATS), 2007)
Out of some 72,000 compounds screened, about 710 (0.99%) were called active. Inconclusive results (about 7%) are left out. Shown is part of a subset that was picked to be rich in actives. Values without a mark were called inactive. Calls come from the whole dose curve; as a rule, active = well fitted inhibition curve with a large enough effect; inconclusive = small, poorly fitted or top-dose-only effect; inactive = no such curve, though single readings can be large or run the other way.

experiment: qHTS Assay for Inhibitors of the ERK Signaling Pathway using a Homogeneous Screening Assay; conditions: HEK293-V1b, vasopressin-stimulated pERK AlphaScreen; series mostly up to 57.5 µM; activity, negative = inhibition: at the top concentration; note: nearly all actives have a fitted effect of over 55% in size
Source text: qHTS Assay for Inhibitors of the ERK Signaling Pathway using a Homogeneous Screening Assay; note: nearly all actives have a fitted effect of over 55% in size
NIH Chemical Genomics Center [NCGC]
NIH Molecular Libraries Screening Centers Network [MLSCN]
Assay Submitter (PI): Dr. Wei Zheng, NCGC/NIH
The Ras/extracellular-signal-regulated kinase (ERK) mitogen activated protein (MAP) kinase signaling pathway (ERK1/2 cascade) plays is a key role in transmitting signals from the cell surface to the nucleus (Nishida and Gotoh 1993; Chang and Karin, 2001). The cascade is initiated by the small G-protein Ras, which recruits Raf […], where activation occurs. Alternatively, this pathway can be activated by elevating intracellular cAMP.
Activation of the ERK pathway is essential in increased cell division and cell survival. Sustained and constitutive activation of the ERK pathway, however, has been linked to uncontrolled cell proliferation, increased cell survival, and tumor progression. Thus, the ERK has been as an attractive target for cancer chemotherapy in the past few years (Sebolt-Leopold and Herrera, 2004). Given its physiological and pathological importance, assessment of ERK phosphorylation has been broadly performed in both basic research and drug discovery. Most assays for the measurement of ERK phosphorylation use the antibody-based detection methods, such as western blot and ELISA. These assays require multiple reagent additions with cell wash steps and are not suitable for high throughout screening.
The current cell-based ERK phosphorylation assay was performed using AlphaScreen platform. AlphaScreen is a two bead-based proximity-dependent chemical energy transfer luminescent assay platform. The assay reagents (ERK SureFire(TM) kit) were supplied from TGR BioSciences (Australia). In the presence of specific antibodies, phosphorylated ERK will bring "donor" and "acceptor" beads to a proximity range (<200 nm), and subsequently lead a chemical luminescent reaction upon exciting donor beads with 680 nm laser. To exclude the assay-related false positives, we used a biotinylated rabbit IgG to perform counter-screen. The biotinylated antibody mimics the phosphorylated ERK1/2 for bringing streptavidin coated beads and protein-A coated beads to a proximity range for the AlphaScreen detection.
NCGC Assay Protocol Summary:
HEK293 cells stably expressing type-1 vasopressin receptor (V1b) were maintained in DMEM medium (Invitrogen, Carlsbad, CA) at 37C under a humidified atmosphere containing 5% CO2 and 95% air. The medium contained 10% FBS, 2 mM L-glutamine, non-essential amino acid, pyruvate and 50 U/ml penicillin and 50 ug/ml streptomycin (Invitrogen). The aliquots of frozen cells were stored at -135C and used for the compound screening. All compounds were screened as titrations from 0.6 nM to 46 uM final concentration. Vasopressin was used to stimulate the ERK phosphorylation pathway. The ERK phosphorylation in cells was determined using an AlphaScreen assay kit provided by PerkinElmer. Data were normalized to the controls for basal activity (DMSO only) and 100% activation (25 nM vasopressin). AC50 values were determined from concentration-response data modeled with the standard Hill equation.
(1) Seed 4 ul/well of resuspended frozen HEK293 cells containing 2000 cells in white 1536-well plates for overnight with 1% FBS at 37C under a humidified atmosphere containing 5% CO2 and 95% air.
(2) Add 23 nL compounds in DMSO solution. The final titration was 0.6 nM to 46 uM.
(3) Incubate at 37C for 30 min.
(4) Dispense 0.5uL vasopressin (25 nM in final)
(5) Incubate at 37C for 5 min.
(6) Dispense 0.5uL of 1:2 diluted 5x lysis buffer.
(7) Incubate at 37C for 10 min.
(8) Dispense 1.5uL of mixture of activation buffer and reaction buffer with AlphaScreen beads (streptavidin donor beads and protein-A acceptor beads, 10 ng/well for each).
(9) Incubate at room temperature for 5 hr.
(10) Detect the assay plate in an EnVision plate reader (PerkinElmer) using the AlphaScreen detection mode.
[…]
% is set by controls: 0 for no effect and ±100 for the full control effect; potency is the fitted concentration of half-maximal effect.

Compound	activity, negative = inhibition	Potency
O=C(O)c1nn(-c2ccc(Cl)cc2)c2c1C(=O)c1ccccc1C2=O	-10.9% [at 11.5 µM]	
COc1cc(-c2nn3c(-c4cccc(C)c4)nnc3s2)cc(OC)c1OC	-16.6%	
Nc1nc2nc(Cl)[nH]c2c(=O)[nH]1	19.7%	
C/C(=C\C(=O)c1cccnc1)Nc1ccc(C)c(C)c1	-5.4%	
NCCCNCCCCN(CCCN)/[N+]([O-])=N/O	-1.46%	
COc1ncc2nc(-c3ccc(Cl)cc3)c(=O)n(C)c2n1	-0.77%	
CC(=O)Oc1c2c(c3c(c1CC=C(C)C)O[C@@]14C(=CC5CC1C(C)(C)OC4(C/C=C(\C)C(=O)O)C5=O)C3=O)OC(C)(CCC=C(C)C)C=C2 (some centres not stated)	-10.8%	
O=C(CSc1nnc(-c2cnccn2)n1Cc1ccco1)c1ccc(Cl)c(Cl)c1	-26.5%	
CCNc1ncc2ncc(=O)n(Cc3cccc(OC)c3)c2n1	-28.5%	
Cc1cc(C)cc(N)c1	7.96%	
Cn1nnnc1SCC(=O)N1CCN(C(c2ccccc2)c2ccccc2)CC1	2.32%	
CCC(C)(C)N=C(NC#N)Nc1cccnc1	-7.8%	
CC(=O)c1ccc(-n2nnnc2SCC(=O)N2CCN(C(=O)c3ccco3)CC2)cc1	-14%	
CC(C)CO/N=C1/C[C@@H](O)[C@@H](O)[C@@H]2[C@@H]3C(=O)N(C[C@@H]4CCCO4)C(=O)[C@H]3CC[C@@H]12	8.6% [at 11.5 µM]	
N#Cc1cccc(-c2ccc3ncnc(NCc4cccs4)c3c2)c1	-25.3%	
Cc1noc(C)c1-c1nc(Nc2ccccc2)c2ccccc2n1	-25.9%	
COc1ccccc1N1CCN(CCN2C(=O)c3ccccc3C(C)(C)C2=O)CC1	-25.3%	
Cc1ccc2nc(CC(=O)c3ccc4ccccc4c3)c(=O)[nH]c2c1	3.17% [at 11.5 µM]	
Nc1ncn(C2OC(CO)C(O)C2O)c(=O)n1 (configuration not stated)	15.1%	
CCOc1ccccc1-n1c(SCC(=O)NCc2ccco2)nnc1-c1ccncc1	-1.62%	
Oc1ccc(O)c2c(O)cccc12	-3.49%	
Fc1ccc(-c2nnc3sc(-c4ccc5c(c4)OCO5)nn23)cc1	6.41%	
COCCn1c(=O)c(-c2cccc(F)c2)nc2cncnc21	-9.32%	
COc1ccc(-c2nn3c(-c4ccccc4)nnc3s2)cc1OC		7.94 µM (active)

Compound	activity, negative = inhibition	Potency
c1ccc(CCN2CCN=C2Cc2ccccc2)cc1	9.2% [at 11.5 µM]	
COC(=O)c1ccc(C23CC4(C2)[C@H](CN(Cc2cccnc2)[C@@H]4c2ccccc2)C3c2ccc(Cl)nc2)cc1 (some centres not stated)	-2.78%	
CC(C)CO		inactive
CO[C@H]1COC(=O)C/C=C\[C@H](C)COC(=O)[C@@H](OCc2ccccc2)/C=C\[C@@H]1C	0.999% [at 11.5 µM]	
O=C(CSc1nnc(-c2cccs2)n1Cc1ccco1)c1ccc2c(c1)OCO2		31.6 µM (active)
COc1ccccc1N1CCN(C[C@@H]2CN3C(=O)N(C)c4ccccc4C3=N2)CC1	-15.9%	
CCn1c(COc2ccc(OC)cc2)nnc1SCC(=O)Nc1cc(OC)ccc1OC	-28%	
Clc1ccc(C=Nc2ccc3c(c2)Cc2ccccc2-3)c(Cl)c1	9.67% [at 11.5 µM]	
C[C@@H]1/C=C\CC(=O)OC[C@H]2O[C@@H](C=C[C@@H]2O)[C@H](C)/C=C\CC(=O)OC[C@H]2O[C@H]1C=C[C@@H]2O	20.6% [at 11.5 µM]	
COc1ccc(CC(=O)Nc2ccc(-c3nnc(-c4ccccc4)o3)cc2)cc1		inactive
COC(=O)[C@@H]1C[C@H]2CC[C@H](O)C[C@H]2N1Cc1ccc(N2CCN(C)CC2)cc1	11.9%	
Cc1oc2nc(SCC(=O)NCc3cccnc3)nc(N)c2c1C		inactive
O=C(Nc1ccccc1)N[C@H]1C[C@H](C(=O)O)Nc2cc(Cl)cc(Cl)c21	-10.9%	
Cc1noc(C)c1-c1nccc(N2CCOCC2)n1	-10.5%	
COc1ccccc1CNc1cc(-c2ccccc2CN(C)C)ncn1	11.9%	
Cc1ccc(-n2ncc3c(N4CCN(c5ccc(F)cc5)CC4)ncnc32)c(C)c1	-27.4%	
CC(=O)OCC(=O)[C@@]1(O)CCC2C3CCC4=CC(=O)CC[C@@]4(C)[C@]3(F)C(O)C[C@]21C (some centres not stated)	-18%	
COC(=O)[C@@]1(Cc2ccccc2)[C@H]2c3cc(C(=O)N4CCCC4)n(Cc4ccc(C)o4)c3C[C@H]2CN1C(=O)c1ccccc1	-4.58%	
N#Cc1cc2[nH]c(=O)c(=O)[nH]c2cc1[N+](=O)[O-]	-0.943%	
COc1ccc2c3c1OC1CC(O)C=C[C@@]31CCN(C)C2 (some centres not stated)	14%	
N#Cc1ccccc1-c1ccc2ncnc(NCc3cccnc3)c2c1	-12.3%	
CC1O[C@@H](Oc2c(-c3ccc(O)c(O)c3)oc3cc(O)cc(O)c3c2=O)C(O)C(O)C1O (some centres not stated)	-4.83%	
COc1cccc(-c2nc(Nc3ccncc3)c3ccccc3n2)c1		15.8 µM (active)
